Results filed as inconclusive are left out. Where a call stands in place of a potency, no number is given. Active and inactive are the calls of the source. Calls follow the shape of the dose curve; as a rule, active = well fitted inhibition curve with a large enough effect; inconclusive = small, poorly fitted or top-dose-only effect; inactive = flat fitted curve, though single readings scatter.
System: MCC-26
Assay: qHTS assay to identify novel small-molecules to repurpose for Merkel cell carcinoma treatment (AID 1296009); also: nearly all actives have a fitted effect of over 60% in size
Settings: MCC and control cell lines, CellTiter-Glo viability, 72 h; series mostly up to 46 µM; activity change, negative = cytotoxicity: at the top concentration
Description: MCC is a rare and aggressive neuroendocrine skin cancer with limited treatment options. Approximately 80% of MCCs have the Merkel cell polyomavirus (MCPyV) DNA integrated into the host genome (virus-positive: VP-MCC) and viral oncogenes drive oncogenesis. The remaining MCCs are virus-negative (VN-MCC) and are caused by UV mutagenesis. To identify novel treatments for VP-MCC and/or VN-MCC we screened three VP-MCC cell lines (WAGA, MKL-1, MKL-2), three VN-MCC cell lines (MCC-13, MCC-26, UISO), and four immortalized, non-transformed control cell lines (HaCaT, HEK293T, CRL7250, NIH-3T3) against ~2,400 compounds in the NCGC Pharmaceutical Collection (NPC) and ~1,900 compounds in the Mechanism Interrogation PlatE (MiPE). Using cell viability as a readout (CellTiter-Glo assay) we found both overlapping and distinct drugs that can be repurposed for the treatment of VP-MCC and VN-MCC.
A high-throughput screen was conducted in 1536-well white flat bottom plates (Corning) on a Kalypsys robotic system. Cell lines WAGA, MKL-1, MKL-2, MCC-13, MCC-26, UISO, HaCaT, HEK293T, CRL7250, and NIH-3T3 were screened against 2 small molecule annotated drug libraries NPC and MIPE in dose response (8 and 11 pt. respectively) measuring cell viability after 72 hours of incubation. […] A 1,536 pintool (Kalypsys) was used to transfer 23 nL of compound in DMSO to the 1,536-well assay plates. After 72 hr incubation at 37 degree celsius, 2.5 uL of CellTiter-Glo (Promega) was dispensed into each well using a BiorapTR. Plates were incubated at room temperature for 10 min, transferred to a ViewLux (PerkinElmer) and the luminescence was recorded using an exposure time of 2 seconds. Relative luminescence units (RLUs) were normalized to in-plate controls (no cells as a positive (cytotoxicity) control, DMSO as negative control) and the normalized data was processed using NCATS in-house software.

Row | Compound | Potency | activity change, negative = cytotoxicity
1 | COc1ccc(C2CNC(=O)C2)cc1OC1CCCC1 (stereo not given) | inactive | –
2 | Nc1nnc(-c2cccc(Cl)c2Cl)c(N)n1 | inactive | –
3 | CN(C)CCC=C1c2ccccc2C=Cc2ccccc21 | inactive | –
4 | C[C@H]1c2cccc(O)c2C(O)=C2C(=O)[C@]3(O)C(O)=C(C(N)=O)C(=O)[C@@H](N(C)C)[C@@H]3[C@@H](O)[C@@H]21 | inactive | –
5 | CC(=O)OCC(CCn1cnc2cnc(N)nc21)COC(C)=O | inactive | –
6 | C[C@](N)(Cc1ccc(O)c(O)c1)C(=O)O | inactive | –
7 | Nc1c2c(nc3ccccc13)CCCC2 | inactive | –
8 | Clc1ccc2nsnc2c1NC1=NCCN1 | inactive | –
9 | CN1CCN(C2=Nc3cc(Cl)ccc3Nc3ccccc32)CC1 | inactive | –
10 | CN1CCN(CCCN2c3ccccc3Sc3ccc(Cl)cc32)CC1 | inactive | –
11 | CS(=O)(=O)CCNCc1ccc(-c2ccc3ncnc(Nc4ccc(OCc5cccc(F)c5)c(Cl)c4)c3c2)o1 | – | 2.9% (inactive)
12 | CCC1(C)CC(=O)NC1=O (stereo not given) | inactive | –
13 | Cc1ccc(C(=O)Nc2ccc(S(=O)(=O)O)c3cc(S(=O)(=O)O)cc(S(=O)(=O)O)c23)cc1NC(=O)c1cccc(NC(=O)Nc2cccc(C(=O)Nc3cc(C(=O)Nc4ccc(S(=O)(=O)O)c5cc(S(=O)(=O)O)cc(S(=O)(=O)O)c45)ccc3C)c2)c1 | inactive | –
14 | CN(Cc1cnc2nc(N)nc(N)c2n1)c1ccc(C(=O)N[C@@H](CCC(=O)O)C(=O)O)cc1 | – | -2.34% (inactive)
15 | COc1ccccc1OCC(O)CN1CCN(CC(=O)Nc2c(C)cccc2C)CC1 (stereo not given) | inactive | –
16 | CN(C)CCCN1c2ccccc2CCc2ccc(Cl)cc21 | – | -8.01% (inactive)
17 | NCCS(=O)(=O)O | inactive | –
18 | O=c1[nH]cc(F)c(=O)[nH]1 | inactive | –
19 | COc1nc(C)nc(Cl)c1NC1=NCCN1 | inactive | –
20 | CC(C(=O)O)c1cccc(C(=O)c2ccccc2)c1 (stereo not given) | inactive | –

Row | Compound | Potency | activity change, negative = cytotoxicity
21 | O=C(c1ccc(OCCN2CCCCC2)cc1)c1c(-c2ccc(O)cc2)sc2cc(O)ccc12 | inactive | –
22 | CN(C)C(=N)N=C(N)N | inactive | –
23 | NC(=O)OCC(COC(N)=O)c1ccccc1 | inactive | –
24 | Clc1ccc2c(c1)C(N1CCNCC1)=Nc1ccccc1O2 | inactive | –
25 | CC(C)NCC(O)COc1ccc(CCOCC2CC2)cc1 (stereo not given) | inactive | –
26 | COc1ccccc1N1CCN(CC(O)COc2cccc3ccccc23)CC1 (stereo not given) | inactive | –
27 | CNCCCC12CCC(c3ccccc31)c1ccccc12 | – | -7.98% (inactive)
28 | CN1C2CCC1CC(OC(=O)C(CO)c1ccccc1)C2 (stereo not given) | – | -1.14% (inactive)
29 | COc1cc2nc(N3CCN(C(=O)c4ccco4)CC3)nc(N)c2cc1OC | – | -4.3% [at 16.1 µM] (inactive)
30 | CC(C)(Oc1ccc(C2CC2(Cl)Cl)cc1)C(=O)O (stereo not given) | inactive | –
31 | O=C(Nc1ccc([N+](=O)[O-])cc1Cl)c1cc(Cl)ccc1O | – | -19.3% [at 16.1 µM] (inactive)
32 | CC(C)NCC(O)c1ccc(O)c(O)c1 (stereo not given) | inactive | –
33 | CN1C(C(=O)Nc2ccccn2)=C(O)c2ccccc2S1(=O)=O | inactive | –
34 | CC(C)(C)C(=O)Oc1ccc(S(=O)(=O)Nc2ccccc2C(=O)NCC(=O)O)cc1 | inactive | –
35 | Cc1ccccc1N1C(=O)c2cc(S(N)(=O)=O)c(Cl)cc2NC1C (stereo not given) | inactive | –
36 | COc1ccc(CCN(C)CCCC(C#N)(c2ccc(OC)c(OC)c2)C(C)C)cc1OC (stereo not given) | inactive | –
37 | CC1(CN2CCC(n3c(=O)[nH]c4ccccc43)CC2)OCc2ccccc2-n2cccc21 (stereo not given) | inactive | –
38 | Cn1c(=O)c2c(ncn2C)n(C)c1=O | inactive | –
39 | COc1cc2c(c(OC)c1OC)-c1ccc(OC)c(=O)cc1[C@@H](NC(C)=O)CC2 | inactive | –
40 | CC12CC3CC(C)(C1)CC(N)(C3)C2 | inactive | –
